Potency, IC50 (viability decrease) and outcome data for nine compounds are collected here from PubChem BioAssay (NCATS).

Each structure is given as a SMILES string. Where “and” joins values, the source holds several entries; their conditions need not be identical. Equal values may be shown once. Results filed as inconclusive are left out. Some compounds were tested as several samples or in several runs, with calls that do not always agree. Calls of active or inactive are those of the source. Unless noted, the call rests on the fitted dose curve; in most records, active means well fitted curve in the direction sought with a large enough effect; inconclusive means small, poorly fitted or top-dose-only effect, or another doubt; inactive means no such curve, though single readings can be large; an effect the other way counts as inactive or inconclusive.

Assay [1] in a line: Identifying Small Molecule Inhibitors of Pancreatic Cancer Stem Cells (SN12C, Adherent) (AID 1259358).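 Further: cell survival measured after 48 h of compound exposure.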 Further: potency means the concentration at half of the fitted maximal effect. In short, it runs like this:
(§1)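 Cytotoxicity read by CellTiter-Glo luminescence after 48 h compound exposure at 37C; percent activity scaled between DMSO-treated cells and cell-free wells. Spheroid formats used cells pre-formed 14 days in stem cell media on hydrogel.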

The nature of assay [2]: Identifying Small Molecule Inhibitors of Pancreatic Cancer Stem Cells (Panc1, Spheroid) (AID 1259359).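 Further: potency means the concentration at half of the fitted maximal effect; compound exposure lasted 48 h before reading.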 Conditions: Panc1 spheroid cancer stem cell viability. In short, it runs like this: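 Spheroids grown 14 days in stem cell media on hydrogel-coated nonadherent plates; 2D lines seeded directly. Compounds added after 4 h attachment, 48 h at 37C, 5% CO2; CellTiter-Glo luminescence normalized to DMSO (no inhibition) and no-cell wells (full inhibition).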

Assay [3] is described as follows: Identifying Small Molecule Inhibitors of Pancreatic Cancer Stem Cells (A278, Adherent) (AID 1259361). Further: nearly all actives have a fitted effect of over 35% in size. In short, it runs like this: as §1
Assay [4] can be described thus: P-glycoprotein substrates identified in KB-8-5-11 adenocarcinoma cell line, qHTS therapeutic library screen (AID 1346987). Further: nearly all actives have a fitted effect of over 65% in size. Further: potency means the concentration at half of the fitted maximal effect. In short, it runs like this: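 Compounds are pinned in dose-response onto KB-8-5-11 cells (500 cells/well, colchicine-free medium) and left 72 h at 37 degree C. CellTiter-Glo luminescence then yields AC50 values.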
(Quantitative high-throughput screening tests each substance at several concentrations.)

The nature of assay [5]: NS1 protein of Zika virus - qHTS assay to identify small molecule inhibitors in human HEK 293 cells (AID 1347053). Further: nearly all actives have a fitted effect of over 55% in size. Further: potency means the concentration at half of the fitted maximal effect. In short, it runs like this: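 Readout was TR-FRET using paired anti-NS1 antibodies after 24 h infection of HEK 293 cells with ZIKV MR766 (MOI = 0.5). Compound preceded virus by 1 h; reduced signal reflects lower NS1 expression.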
Assay [6] can be described thus: qHTS of pediatric cancer cell lines to identify multiple opportunities for drug repurposing: Primary screen for DAOY cells (AID 1347090). Further: nearly all actives have a fitted effect of over 55% in size. Further: potency means the concentration at half of the fitted maximal effect. An outline of the steps: (§2)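 Cell viability, CellTiter-Glo luminescence; 500-1,000 cells/well, 8- or 11-point titration, 48 h compound exposure at 37 degrees C, 5% CO2. Controls: DMSO neutral, bortezomib 2.3 µM final as positive.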

Assay [7] in a line: qHTS of pediatric cancer cell lines to identify multiple opportunities for drug repurposing: Primary screen for SJ-GBM2 cells (AID 1347091). Further: potency means the concentration at half of the fitted maximal effect. In short, it runs like this:
as §2

Assay [8] can be described thus: qHTS of pediatric cancer cell lines to identify multiple opportunities for drug repurposing: Primary screen for A673 cells (AID 1347092). Further: nearly all actives have a fitted effect of over 45% in size. Further: potency means the concentration at half of the fitted maximal effect. In short, it runs like this:
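A673 cells (500-1,000 cells/well) were treated 48 hours at 37 degrees C with compounds at 11-point (0.78 nM to 46 µM) or 8-point (0.59 nM to 46 µM) dilutions. Viability read by CellTiter-Glo luminescence; concentration-response curves fitted.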

The nature of assay [9]: qHTS of pediatric cancer cell lines to identify multiple opportunities for drug repurposing: Primary screen for SK-N-MC cells (AID 1347093). Further: potency means the concentration at half of the fitted maximal effect. In short, it runs like this: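 Metabolically active cells were quantified by ATP-dependent luminescence (CellTiter-Glo, 15 min at room temperature) following 48 h treatment. Cells had been plated at 500-1,000 per well and settled for 5 h beforehand.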

The nature of assay [10]: qHTS of pediatric cancer cell lines to identify multiple opportunities for drug repurposing: Primary screen for BT-37 cells (AID 1347094). Further: potency means the concentration at half of the fitted maximal effect. In short, it runs like this:
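ATP-based luminescence (CellTiter-Glo) quantifies viability after a 48-hour exposure. Compounds are dosed across 8 or 11 final concentrations; DMSO and 2.3 µM bortezomib serve as controls.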

Assay [11] can be described thus: Identifying Small Molecule Inhibitors of Pancreatic Cancer Stem Cells (SN12C, Spheroid) (AID 1259360). Further: potency means the concentration at half of the fitted maximal effect. The note with it: Potency: SN12C spheroid viability. In short, it runs like this: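 Adherent (2D) versus sphere (3D) formats; spheres generated 14 d in SCM beforehand. Compound transferred by pin tool after 4 h, 48 h incubation, CellTiter-Glo endpoint.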
Assay [12] in a line: qHTS of pediatric cancer cell lines to identify multiple opportunities for drug repurposing: Primary screen for TC32 cells (AID 1347089). Further: nearly all actives have a fitted effect of over 60% in size. In short, it runs like this: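 TC32 cells, 500-1,000/well in growth medium, compound-treated 48 h at 37 °C; viability from CellTiter-Glo luminescence. Primary screen: MIPE 11-point (0.78 nM–46 µM final), NPC 8-point (0.59 nM–46 µM final); confirmatory at 11-point dilutions.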

Assay [13] is described as follows: P-glycoprotein substrates identified in KB-3-1 adenocarcinoma cell line, qHTS therapeutic library screen (AID 1346986). Further: nearly all actives have a fitted effect of over 60% in size. The note with it: KB-3-1 parental cells viability, CellTiter-Glo, 72 h; at 44.5 µM (top of the series). An outline of the steps: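 Viability read by CellTiter-Glo after 72 h compound exposure in dose-response of KB-3-1 and KB-8-5-11 (P-gp-high) cells. Hits needed AC50 < 10 uM, >50% maximum response and curve class -1.1 to -2.4. Cherry-picks retested ± tariquidar, including pcDNA/MDR-19 HEK-293 pair.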

Assay [14] deals with Atrial natriuretic peptide receptor 1 (Homo sapiens) (UniProt P16066). Briefly: Natriuretic polypeptide receptor (hNpr1) antagonism - Pilot screen (AID 1347049; calls by dose curve;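 further: HEK293 cells with hNpr1 and GloSensor cGMP luciferase stimulated by 0.1 nM hNppA; agonist-evoked cGMP luminescence read 20 min after hNppA addition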). In short, it runs like this:
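Receptor antagonism read as cGMP-dependent luminescence in hNpr1/pGS-40F HEK293 cells: pre-read after 30 min compound exposure, post-read 20 min after hNppA agonist at 0.1 nM final, all at room temperature, protected from light; A-71915 titration as control.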

The target of assay [15] is T1, Tyrosine-protein phosphatase non-receptor type substrate 1 (Homo sapiens) + Leukocyte surface antigen CD47 (Homo sapiens) (UniProt P78324+Q08722). Briefly: CD47-SIRPalpha protein protein interaction - LANCE assay qHTS validation (AID 1347057; active means well fitted curve in the direction sought with a large enough effect in the signal ratio, with a control signal flat, not every such curve was filed as active; the % refers to the signal ratio). An outline of the steps: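 Inhibition of soluble CD47/SIRPalpha ectodomain association by titrated compounds, measured as 665/615 nm time-resolved FRET ratio after sequential 30 min room-temperature incubations.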
T1 sequence (P78324 whole entry, looked up, the tested form may be a part): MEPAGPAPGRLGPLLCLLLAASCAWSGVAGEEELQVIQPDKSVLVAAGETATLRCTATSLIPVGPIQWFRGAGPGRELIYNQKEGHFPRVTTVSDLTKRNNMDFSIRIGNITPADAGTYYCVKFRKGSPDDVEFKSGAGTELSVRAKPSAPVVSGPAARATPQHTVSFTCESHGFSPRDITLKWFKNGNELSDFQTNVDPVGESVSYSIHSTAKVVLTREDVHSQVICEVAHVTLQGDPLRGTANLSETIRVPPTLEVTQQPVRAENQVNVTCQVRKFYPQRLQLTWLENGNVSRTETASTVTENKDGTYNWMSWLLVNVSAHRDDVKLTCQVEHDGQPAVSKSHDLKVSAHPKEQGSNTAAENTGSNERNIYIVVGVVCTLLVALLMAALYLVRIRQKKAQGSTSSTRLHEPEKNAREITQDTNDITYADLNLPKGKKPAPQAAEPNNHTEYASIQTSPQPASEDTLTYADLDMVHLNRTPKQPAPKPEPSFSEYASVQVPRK
T1 sequence (Q08722 whole entry, looked up, the tested form may be a part): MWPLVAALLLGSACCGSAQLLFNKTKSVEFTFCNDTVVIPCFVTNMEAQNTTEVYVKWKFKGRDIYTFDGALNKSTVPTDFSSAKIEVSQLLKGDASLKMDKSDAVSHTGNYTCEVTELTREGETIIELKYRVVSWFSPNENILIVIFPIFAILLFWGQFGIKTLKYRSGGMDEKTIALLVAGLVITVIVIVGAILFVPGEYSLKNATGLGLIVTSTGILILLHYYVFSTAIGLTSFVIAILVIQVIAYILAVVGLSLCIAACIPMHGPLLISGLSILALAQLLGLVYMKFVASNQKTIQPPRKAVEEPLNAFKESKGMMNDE
Background: In TR-FRET formats the signal depends on donor and acceptor labels being close together.

The target of assay [16] is T1, Tyrosine-protein phosphatase non-receptor type substrate 1 (Homo sapiens) + Leukocyte surface antigen CD47 (Homo sapiens). Briefly: CD47-SIRPalpha protein protein interaction - HTRF assay qHTS validation (AID 1347058; active means well fitted curve in the direction sought with a large enough effect in the signal ratio, not every such curve was filed as active; the % refers to the signal ratio). An outline of the steps:
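Soluble extracellular domains (6His-CD47, Avi-tag-biotinylated SIRPalpha) in PBS pH 7.4 with 0.05% IGEPAL CA-630. Compounds were preincubated 30 min at RT with CD47 and anti-His-Eu, then SIRPalpha and SAV-XL665 were added. TR-FRET 665/615 ratio.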

The target is the same in assay [17]. Briefly: CD47-SIRPalpha protein protein interaction - Alpha assay qHTS validation (AID 1347059).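 Further: bead proximity luminescence from CD47 binding SIRPalpha after compound preincubation with SIRPalpha.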 In short, it runs like this:
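AlphaScreen signal between CD47-His (12.5 nM) and biotin-SIRPalpha (25 nM) soluble extracellular domains, bead-captured via Ni-NTA and streptavidin. Compounds, in 7-point titrations, met SIRPalpha 30 min before CD47; PBS pH 7.4 with 0.05% IGEPAL.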

Assay [18] deals with Parathyroid hormone/parathyroid hormone-related peptide receptor (Homo sapiens) (UniProt Q03431). Briefly: qHTS for PTHR1 Agonists: Optimization Screen against the NCGC LOPAC library (AID 1347079).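 Further: GloSensor cAMP luminescence in HEK-293 GP2 cells expressing human PTHR1 with IBMX.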 In short, it runs like this: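 HEK-293 GP2 cells, PTHR1 + GloSensor cAMP; 3000 cells/well, o/n. Luciferin + IBMX 0.5mM each (stock), 1 hr 37C. Cpd titration, 1 hr 37C. Lum after 15 min RT. Ctrl M-PTH(1-15) top 10uM.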
Parathyroid hormone/parathyroid hormone-related peptide receptor (Homo sapiens), sequence (Q03431 whole entry, looked up): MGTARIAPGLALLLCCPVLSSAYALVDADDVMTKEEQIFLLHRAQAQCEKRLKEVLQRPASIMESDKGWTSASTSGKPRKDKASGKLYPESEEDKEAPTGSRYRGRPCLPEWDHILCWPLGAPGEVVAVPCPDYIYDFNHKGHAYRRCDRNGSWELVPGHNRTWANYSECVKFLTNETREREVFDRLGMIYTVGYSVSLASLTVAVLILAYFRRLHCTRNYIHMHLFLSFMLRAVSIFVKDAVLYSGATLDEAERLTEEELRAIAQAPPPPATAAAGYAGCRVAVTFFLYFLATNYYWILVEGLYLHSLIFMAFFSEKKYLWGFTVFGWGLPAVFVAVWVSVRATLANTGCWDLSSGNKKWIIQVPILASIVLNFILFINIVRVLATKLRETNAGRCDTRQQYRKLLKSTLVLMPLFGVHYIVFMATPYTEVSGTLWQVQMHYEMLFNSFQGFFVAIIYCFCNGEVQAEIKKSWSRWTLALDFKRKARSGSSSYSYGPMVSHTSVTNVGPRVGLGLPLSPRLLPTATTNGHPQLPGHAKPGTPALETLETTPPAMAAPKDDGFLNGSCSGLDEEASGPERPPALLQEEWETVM

The target in assay [19] is Atrial natriuretic peptide receptor 2 (Homo sapiens) (UniProt P20594). Put plainly: Natriuretic polypeptide receptor (hNpr2) antagonism - Pilot subtype selectivity assay (AID 1347050; calls by dose curve). In short, it runs like this: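 Antagonist mode: compounds (LOPAC1280, seven 1:5 dilutions) added 30 min before 1 nM hNppC stimulation of hNpr2-HEK293 cGMP-sensor cells; luminescence read before and 20 min after agonist at ambient temperature.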
Atrial natriuretic peptide receptor 2 (Homo sapiens), sequence (P20594 whole entry, looked up): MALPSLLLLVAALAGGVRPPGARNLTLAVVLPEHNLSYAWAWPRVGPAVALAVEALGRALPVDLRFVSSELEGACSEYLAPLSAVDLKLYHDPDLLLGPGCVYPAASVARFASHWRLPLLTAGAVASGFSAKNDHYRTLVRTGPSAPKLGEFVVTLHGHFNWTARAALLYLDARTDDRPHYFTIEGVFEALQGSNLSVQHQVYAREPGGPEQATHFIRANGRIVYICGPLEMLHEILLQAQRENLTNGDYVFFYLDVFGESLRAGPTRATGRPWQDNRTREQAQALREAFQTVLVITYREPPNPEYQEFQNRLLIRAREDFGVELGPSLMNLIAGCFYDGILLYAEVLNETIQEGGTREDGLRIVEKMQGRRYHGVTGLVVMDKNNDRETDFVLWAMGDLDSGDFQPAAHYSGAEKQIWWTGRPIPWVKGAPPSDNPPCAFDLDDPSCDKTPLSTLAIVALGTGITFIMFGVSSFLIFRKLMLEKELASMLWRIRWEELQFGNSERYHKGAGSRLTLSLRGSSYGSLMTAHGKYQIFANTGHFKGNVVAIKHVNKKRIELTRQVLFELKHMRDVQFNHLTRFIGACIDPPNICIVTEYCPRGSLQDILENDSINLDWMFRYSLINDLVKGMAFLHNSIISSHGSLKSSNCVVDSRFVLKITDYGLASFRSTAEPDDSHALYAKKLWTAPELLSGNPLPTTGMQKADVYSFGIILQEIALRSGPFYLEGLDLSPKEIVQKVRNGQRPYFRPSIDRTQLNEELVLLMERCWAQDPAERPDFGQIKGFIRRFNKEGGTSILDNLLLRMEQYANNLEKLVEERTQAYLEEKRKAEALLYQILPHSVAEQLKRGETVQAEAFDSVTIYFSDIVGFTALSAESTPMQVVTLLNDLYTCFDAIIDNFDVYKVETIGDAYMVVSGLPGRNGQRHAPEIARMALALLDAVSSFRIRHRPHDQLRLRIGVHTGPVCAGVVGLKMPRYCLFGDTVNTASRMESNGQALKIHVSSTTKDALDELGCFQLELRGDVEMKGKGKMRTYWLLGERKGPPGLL

Atrial natriuretic peptide receptor 1 (Homo sapiens), sequence (P16066 whole entry, looked up): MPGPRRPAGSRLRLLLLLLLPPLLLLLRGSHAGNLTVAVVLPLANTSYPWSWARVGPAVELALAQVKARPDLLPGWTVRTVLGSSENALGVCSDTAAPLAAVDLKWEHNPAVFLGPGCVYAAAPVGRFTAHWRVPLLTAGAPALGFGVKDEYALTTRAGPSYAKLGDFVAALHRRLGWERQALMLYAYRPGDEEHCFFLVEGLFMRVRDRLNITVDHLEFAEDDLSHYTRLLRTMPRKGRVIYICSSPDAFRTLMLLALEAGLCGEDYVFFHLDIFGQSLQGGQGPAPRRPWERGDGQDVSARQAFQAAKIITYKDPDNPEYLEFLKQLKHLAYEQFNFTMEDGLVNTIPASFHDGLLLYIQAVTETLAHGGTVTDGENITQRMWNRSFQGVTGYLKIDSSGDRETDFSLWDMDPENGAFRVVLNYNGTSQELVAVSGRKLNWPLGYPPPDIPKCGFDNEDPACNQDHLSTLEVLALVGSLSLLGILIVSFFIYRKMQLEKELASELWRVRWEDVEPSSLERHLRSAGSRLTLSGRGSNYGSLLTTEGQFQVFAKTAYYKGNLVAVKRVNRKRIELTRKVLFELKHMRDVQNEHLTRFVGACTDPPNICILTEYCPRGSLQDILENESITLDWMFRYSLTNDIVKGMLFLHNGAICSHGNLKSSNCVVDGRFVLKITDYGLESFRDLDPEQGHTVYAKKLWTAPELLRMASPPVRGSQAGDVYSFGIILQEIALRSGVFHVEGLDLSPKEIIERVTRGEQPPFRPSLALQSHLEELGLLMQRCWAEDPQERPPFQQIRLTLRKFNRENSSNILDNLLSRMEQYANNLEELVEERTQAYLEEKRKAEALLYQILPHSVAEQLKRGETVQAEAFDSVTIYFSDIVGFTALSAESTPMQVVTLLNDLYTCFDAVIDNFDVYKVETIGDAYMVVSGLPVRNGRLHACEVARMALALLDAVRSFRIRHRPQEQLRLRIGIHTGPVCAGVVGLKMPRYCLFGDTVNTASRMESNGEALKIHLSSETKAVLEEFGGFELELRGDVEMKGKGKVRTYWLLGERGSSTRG

Regarding `COc1cc([C@@H]2c3cc4c(cc3[C@H](O)[C@H]3COC(=O)[C@H]23)OCO4)cc(OC)c1OC`, the Potency in [1] was 18.7 nM (active); in [2], 2.1 nM (active); in assay [4], 130 nM (active) and 11.8 nM (active); in assay [6], 33.5 nM (active); in assay [7], 23.7 nM (active) and 1 nM (active); in assay [8] it was 84.1 nM (active) and 1 nM (active). Besides, the Potency in assay [9] is 53.1 nM (active) and 1 nM (active); in assay [10], 69.2 nM (active) and 1 nM (active). In addition, the IC50 (viability decrease) in assay [3] is 14.8 nM (active). Besides, the Potency result in assay [5] was “inactive”.
In the case of `CNC(=O)c1cc(Oc2ccc(NC(=O)Nc3ccc(Cl)c(C(F)(F)F)c3)cc2)ccn1`, the Potency was 20900 nM (active) in [1]; 18700 nM (active) in assay [11]; 11.8 µM (active) and 8.2 µM (active) and 6.51 µM (active) in assay [4]; 11800 nM (active) in [6]; 8.33 µM (active) in [7]; 2.96 µM (active) in [8]. Moreover, the Potency was 3.32 µM (active) in [9] and 21.7 µM (active) in assay [10]. Besides, the IC50 (viability decrease) in assay [3] is 18700 nM (active). Further, the Potency result in assay [5] and in assay [12] was “inactive” in each case.
As to `OCc1ccc(-c2nn(Cc3ccccc3)c3ccccc23)o1`, the outcome in assay [13], in [15], in assay [16], in assay [17] and in [18] was inactive. The Potency result in [14], in assay [5], in assay [12], in assay [6], in assay [7] and in assay [10] was “inactive” in each case.
Turning to `CNS(=O)(=O)CCc1ccc2[nH]cc(C3CCN(C)CC3)c2c1`, the result in assay [13], in assay [15], in assay [16] and in assay [17] was inactive. In addition, the Potency entry in assay [4], in assay [5] and in [12] was “inactive” in each case.
Turning to `Nc1nc(F)nc2c1ncn2[C@@H]1O[C@H](CO)[C@@H](O)[C@@H]1O`, the outcome in assay [13] was inactive. The Potency entry in assay [4] was “inactive and 662 nM (active)”; in assay [5], “inactive and 2.09 µM (active)”; in [6], 1480 nM (active); in assay [7], 0.935 µM (active); in assay [8] it was 0.743 µM (active); in assay [9], 33.5 nM (active) and 332 nM (active). In assay [10], the Potency was 0.863 µM (active).
`Cc1c(-c2ccc(O)cc2)n(Cc2ccc(OCCN3CCCCCC3)cc2)c2ccc(O)cc12`: the Potency result in assay [1], in assay [11], in assay [5], in [12], in assay [7] and in assay [8] was “inactive” each time. For the same compound, the Potency entry in assay [10] is “inactive”.
`CC1=C(C(=O)O)N2C(=O)[C@@H](NC(=O)C(N)c3ccccc3)[C@H]2SC1` (stereo not given in full): the outcome in assay [13], in [15], in [17] and in [18] was inactive. In addition, the Potency entry in [14], in [19], in [5], in assay [6], in assay [7] and in assay [8] was “inactive” throughout. Further, the Potency result in assay [10] is “inactive”.
On to `COc1ccc(-c2ccc3cc(C(=O)O)ccc3c2)cc1C12CC3CC(CC(C3)C1)C2`, for which, in assay [13], the result was inactive. For the same compound, the Potency is 13 µM (active) and inactive in [4]; 1.87 µM (active) in [7]; 668 nM (active) and 1.05 µM (active) in assay [9]. Further, the Potency result in [5], in assay [8] and in assay [10] was “inactive” in each case.
Turning to `CC(C)OC(=O)OCOP(=O)(CO[C@H](C)Cn1cnc2c(N)ncnc21)OCOC(=O)OC(C)C`, the outcome in [13] was inactive. Also, the Potency entry in assay [4], in assay [5], in assay [12], in assay [7], in [8] and in assay [10] was “inactive” each time. In addition, in assay [9], the Potency was 11.8 µM (active) and 15 µM (active).
